# “And” between values parts separate entries of the source, which are not always exact repeats. Equal values may be shown once. Results filed as inconclusive are left out. Where a call stands in place of a potency, no number is given. Unmarked numbers belong to inactive results. The source made the active and inactive calls. Unless noted, calls come from the whole dose curve.
# Molecular target: Estrogen receptor (Homo sapiens) (UniProt P03372)
# Experiment: qHTS assay for small molecule antagonists of estrogen receptor alpha signaling (AID 588513; active = well fitted curve in the direction sought with a large enough effect in the signal ratio, with a control signal flat, not every such curve was filed as active; the % refers to the signal ratio)
# Settings: ER-alpha-UAS-bla HEK293, beta-lactamase ratio, antagonist mode; series mostly up to 76.9 µM
# Procedure, shortened: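 ER-alpha-UAS-bla GripTite HEK 293 cells in medium with 2% charcoal/dextran-treated FBS were preincubated 4 h at 37 C, dosed with compound (1:2 titration), stimulated with 0.5nM 17-beta-estradiol for 18 h, then read by CCF4 beta-lactamase fluorescence.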
# Chain of Estrogen receptor (Homo sapiens) (P03372 whole entry, looked up): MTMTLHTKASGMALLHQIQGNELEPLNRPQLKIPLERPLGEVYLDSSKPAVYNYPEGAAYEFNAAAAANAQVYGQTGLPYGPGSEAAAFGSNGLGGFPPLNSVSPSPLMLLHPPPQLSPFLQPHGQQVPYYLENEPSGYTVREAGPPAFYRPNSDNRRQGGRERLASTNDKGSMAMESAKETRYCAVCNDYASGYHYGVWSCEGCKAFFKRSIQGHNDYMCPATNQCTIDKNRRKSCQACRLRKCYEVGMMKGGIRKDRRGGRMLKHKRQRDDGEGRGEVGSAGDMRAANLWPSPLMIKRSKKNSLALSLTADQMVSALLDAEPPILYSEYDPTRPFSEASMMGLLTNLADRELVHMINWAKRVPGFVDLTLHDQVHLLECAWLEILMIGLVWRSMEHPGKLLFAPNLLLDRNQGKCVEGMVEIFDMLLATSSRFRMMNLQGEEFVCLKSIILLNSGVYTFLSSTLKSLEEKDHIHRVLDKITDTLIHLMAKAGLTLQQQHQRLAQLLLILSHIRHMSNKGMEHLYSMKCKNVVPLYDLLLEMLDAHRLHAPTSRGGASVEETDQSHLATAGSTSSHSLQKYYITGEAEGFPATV
row,Compound,outcome
1,NC(=Nc1ccccc1)Nc1ccccc1,inactive
2,CNCC(O)c1ccc(O)cc1 (configuration not stated),inactive
3,Nc1ccncc1,inactive
4,c1ccc2c(c1)Nc1ccccc1S2,inactive
5,Oc1ccccc1-c1ccccc1,inactive
6,CCCC(C)(COC(N)=O)COC(=O)NC(C)C (configuration not stated),inactive
7,C[C@]12CCC(=O)C(O)=C1CC[C@@H]1[C@@H]2CC[C@]2(C)C(=O)CC[C@@H]12,inactive
8,OCCOc1ccccc1,inactive
9,COc1cc2c(c(OC)c1OC)-c1ccc(OC)c(=O)cc1[C@@H](NC(C)=O)CC2,inactive

# Molecular target: Estrogen receptor (Homo sapiens) (UniProt P03372)
# Experiment: qHTS assay for small molecule agonists of estrogen receptor alpha signaling (AID 588514); note: nearly all actives have a fitted effect of over 70% in size; note: potency is the fitted concentration of half-maximal effect
# Settings: ER-alpha-UAS-bla HEK293, beta-lactamase ratio, 18 h; series mostly up to 76.8 µM
# Procedure, shortened: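 Read-out: CCF4 fluorescence from a beta-lactamase reporter in ER-alpha-UAS-bla HEK 293 cells after 18 hrs of compound exposure at 37 C. Normalized to 20 nM 17-beta-estradiol (100%) and DMSO (0%).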
row,Compound,Potency
1,O=c1[nH]c2ccccc2n1C1CCN(CCCC(c2ccc(F)cc2)c2ccc(F)cc2)CC1,inactive
2,CNCC(O)c1ccc(O)cc1 (configuration not stated),inactive
3,CC(C)C(=O)Nc1ccc([N+](=O)[O-])c(C(F)(F)F)c1,inactive
4,C[C@]12C/C(=C/O)C(=O)C[C@@H]1CC[C@@H]1[C@@H]2CC[C@@]2(C)[C@H]1CC[C@]2(C)O,562 nM (active)
5,Nc1ccncc1,inactive
6,CCn1cc(C(=O)O)c(=O)c2ccc(C)nc21,inactive
7,c1ccc2c(c1)Nc1ccccc1S2,inactive
8,Oc1ccccc1-c1ccccc1,inactive
9,CCCC(C)(COC(N)=O)COC(=O)NC(C)C (configuration not stated),inactive
10,OCCOc1ccccc1,inactive
11,Clc1ccc(COC(Cn2ccnc2)c2ccc(Cl)cc2Cl)cc1 (configuration not stated),inactive

# Molecular target: Androgen receptor (Homo sapiens) (UniProt P10275)
# Experiment: qHTS assay for small molecule agonists of androgen receptor signaling (AID 588515; active = well fitted curve in the direction sought with a large enough effect in the signal ratio, with a control signal flat; the % refers to the signal ratio)
# Settings: AR-UAS-bla HEK293, beta-lactamase ratio, agonist 16 h; active compounds read high
# Procedure, shortened: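 Stimulation of an AR-responsive β-lactamase reporter in GripTite HEK293 cells was measured after 16 h compound exposure at 37 °C, via CCF4 fluorescence after 2 h RT. EC50 from Hill fits, normalized to R1881 at 30 nM.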
# Chain of Androgen receptor (Homo sapiens) (P10275 whole entry, looked up): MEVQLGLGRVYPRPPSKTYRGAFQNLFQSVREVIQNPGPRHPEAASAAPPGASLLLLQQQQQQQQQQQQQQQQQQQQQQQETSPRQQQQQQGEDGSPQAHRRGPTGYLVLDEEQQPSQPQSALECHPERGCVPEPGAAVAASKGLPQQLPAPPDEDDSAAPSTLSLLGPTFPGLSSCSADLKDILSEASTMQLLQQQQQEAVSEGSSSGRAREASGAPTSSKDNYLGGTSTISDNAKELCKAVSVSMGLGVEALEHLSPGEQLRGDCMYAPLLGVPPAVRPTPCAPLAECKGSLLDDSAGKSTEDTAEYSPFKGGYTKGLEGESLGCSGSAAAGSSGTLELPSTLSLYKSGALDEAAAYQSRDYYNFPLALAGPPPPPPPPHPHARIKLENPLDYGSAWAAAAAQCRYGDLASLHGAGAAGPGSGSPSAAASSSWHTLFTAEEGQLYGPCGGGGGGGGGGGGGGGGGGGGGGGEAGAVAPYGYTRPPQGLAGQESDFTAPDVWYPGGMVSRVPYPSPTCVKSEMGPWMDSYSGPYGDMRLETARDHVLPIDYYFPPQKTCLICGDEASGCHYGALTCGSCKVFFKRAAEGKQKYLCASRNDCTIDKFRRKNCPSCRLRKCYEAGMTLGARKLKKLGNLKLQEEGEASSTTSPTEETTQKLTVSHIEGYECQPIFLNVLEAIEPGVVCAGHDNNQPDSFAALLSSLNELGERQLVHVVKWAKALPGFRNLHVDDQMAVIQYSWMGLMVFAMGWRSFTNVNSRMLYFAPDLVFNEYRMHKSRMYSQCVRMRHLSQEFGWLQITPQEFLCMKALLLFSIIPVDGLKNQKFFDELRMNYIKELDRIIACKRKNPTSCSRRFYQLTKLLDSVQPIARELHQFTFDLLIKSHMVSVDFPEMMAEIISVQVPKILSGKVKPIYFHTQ
row,Compound,activation [%]
1,Nc1ccncc1,-4.84
2,Oc1ccc(Cl)cc1Cc1ccccc1,-12.3
3,CC(C)(C)CC(C)(C)c1ccc(O)cc1,2.26

# Molecular target: Androgen receptor (Homo sapiens) (UniProt P10275)
# Experiment: qHTS assay for small molecule antagonists of androgen receptor signaling (AID 588516; active = well fitted curve in the direction sought with a large enough effect in the signal ratio, with a control signal flat, not every such curve was filed as active; the % refers to the signal ratio)
# Settings: AR-UAS-bla HEK293, beta-lactamase ratio, antagonist mode, 16 h; series mostly up to 76.8 µM
# Procedure, shortened: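 AR-UAS-bla-GripTite HEK 293 cells (2000/well, 5 h at 37 C) received compound titrations, then R1881 at 10 nM final; after 16 h at 37 C, CCF4 dye 2 h RT, beta-lactamase fluorescence read; IC50 from Hill fits.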
row,Compound,outcome
1,Nc1ccncc1,inactive
2,Oc1ccc(Cl)cc1Cc1ccccc1,inactive
3,CC(C)(C)CC(C)(C)c1ccc(O)cc1,inactive

# Molecular target: Bile acid receptor (Homo sapiens) (UniProt Q96RI1)
# Experiment: qHTS assay for small molecule antagonists of farnesoid X receptor signaling (AID 588526); note: potency is the fitted concentration of half-maximal effect
# Settings: HEK293T FXR-UAS-bla, beta-lactamase ratio, antagonist mode; series mostly up to 76.7 µM
# Procedure, shortened: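 Beta-lactamase reporter antagonist mode: HEK293T FXR-UAS-bla cells, titrated compound, CDCA stimulation, 16 h 37 C, CCF4 dye 2 h RT. Data normalized to CDCA 50 uM and DMSO; Hill-fit IC50.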
# Chain of Bile acid receptor (Homo sapiens) (Q96RI1 whole entry, looked up): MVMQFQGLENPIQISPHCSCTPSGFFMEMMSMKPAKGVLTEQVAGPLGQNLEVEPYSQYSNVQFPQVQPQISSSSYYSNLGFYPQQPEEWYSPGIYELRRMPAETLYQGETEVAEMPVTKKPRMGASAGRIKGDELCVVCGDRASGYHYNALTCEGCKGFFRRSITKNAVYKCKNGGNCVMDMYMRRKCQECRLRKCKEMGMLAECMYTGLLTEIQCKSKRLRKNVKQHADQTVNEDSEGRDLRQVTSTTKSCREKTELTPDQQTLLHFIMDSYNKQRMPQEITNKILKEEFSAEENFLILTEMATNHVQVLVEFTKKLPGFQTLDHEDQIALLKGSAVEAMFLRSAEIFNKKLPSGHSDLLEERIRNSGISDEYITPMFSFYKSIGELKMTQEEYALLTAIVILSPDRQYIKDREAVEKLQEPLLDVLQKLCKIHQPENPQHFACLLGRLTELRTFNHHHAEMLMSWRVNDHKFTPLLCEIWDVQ
row,Compound,Potency
1,N[C@@H](Cc1ccc(N(CCCl)CCCl)cc1)C(=O)O,39800 nM (active)
2,CNCC(O)c1ccc(O)cc1 (configuration not stated),inactive
3,OCCOc1ccccc1,inactive
4,CC(C)(C)CC(C)(C)c1ccc(O)cc1,inactive
5,Cc1cc(SCc2sc(-c3ccc(C(F)(F)F)c(F)c3)nc2C)ccc1OCC(=O)O,inactive

# Molecular target: Glucocorticoid receptor (Homo sapiens) (UniProt P04150)
# Experiment: qHTS assay for small molecule agonists of glucocorticoid receptor signaling (AID 588532; active = well fitted curve in the direction sought with a large enough effect in the signal ratio, with a control signal flat; the % refers to the signal ratio)
# Settings: HeLa MMTV-bla, beta-lactamase ratio, agonist, 18 h; active compounds read high; percent of dexamethasone control, DMSO zero
# Procedure, shortened: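 Using MMTV-bla HeLa cells in medium with 1% stripped FBS and 25 mM HEPES, compounds were titrated and incubated overnight-length (18 h). Beta-lactamase cleavage of CCF4 was quantified by dual-emission fluorescence.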
# Chain of Glucocorticoid receptor (Homo sapiens) (P04150 whole entry, looked up): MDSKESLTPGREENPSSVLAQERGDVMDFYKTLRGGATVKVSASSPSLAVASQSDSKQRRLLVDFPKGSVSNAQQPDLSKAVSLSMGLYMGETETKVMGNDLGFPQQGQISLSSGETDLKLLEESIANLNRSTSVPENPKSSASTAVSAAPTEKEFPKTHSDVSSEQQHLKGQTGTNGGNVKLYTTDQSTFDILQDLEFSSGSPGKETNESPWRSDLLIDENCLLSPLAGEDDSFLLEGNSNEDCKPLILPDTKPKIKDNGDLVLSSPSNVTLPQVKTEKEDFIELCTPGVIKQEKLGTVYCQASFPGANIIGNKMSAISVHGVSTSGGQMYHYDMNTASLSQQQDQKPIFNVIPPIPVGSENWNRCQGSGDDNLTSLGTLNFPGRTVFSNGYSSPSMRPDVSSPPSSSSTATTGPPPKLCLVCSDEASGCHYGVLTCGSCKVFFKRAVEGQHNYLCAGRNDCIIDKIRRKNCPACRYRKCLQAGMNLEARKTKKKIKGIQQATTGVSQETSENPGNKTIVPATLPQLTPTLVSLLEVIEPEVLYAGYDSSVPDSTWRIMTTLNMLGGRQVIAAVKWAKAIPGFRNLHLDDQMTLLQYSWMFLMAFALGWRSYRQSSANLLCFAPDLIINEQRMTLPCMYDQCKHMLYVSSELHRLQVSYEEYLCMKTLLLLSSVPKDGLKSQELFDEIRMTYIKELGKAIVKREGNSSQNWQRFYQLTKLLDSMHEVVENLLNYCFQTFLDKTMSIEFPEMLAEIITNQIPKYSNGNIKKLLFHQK
row,Compound,activation
1,NC(=Nc1ccccc1)Nc1ccccc1,-8.4%
2,CCOP(=S)(OCC)Oc1cc(C)nc(C(C)C)n1,-2.71%
3,N[C@@H](Cc1ccc(N(CCCl)CCCl)cc1)C(=O)O,7.11% and 5.34%
4,Oc1cc(Cl)ccc1Oc1ccc(Cl)cc1Cl,-14.4%
5,O=c1[nH]c2ccccc2n1C1CCN(CCCC(c2ccc(F)cc2)c2ccc(F)cc2)CC1,4.7%
6,CNCC(O)c1ccc(O)cc1 (configuration not stated),9.17%
7,C[C@]12C/C(=C/O)C(=O)C[C@@H]1CC[C@@H]1[C@@H]2CC[C@@]2(C)[C@H]1CC[C@]2(C)O,-7.95%
8,CC(COc1ccccc1)N(CCCl)Cc1ccccc1 (configuration not stated),-12.9%
9,C=C(C)[C@H]1Cc2c(ccc3c2O[C@@H]2COc4cc(OC)c(OC)cc4[C@@H]2C3=O)O1,-11.8%
10,Oc1ccc(Cl)cc1Cc1ccccc1,-0.163% and -0.754%
11,C[C@H]1O[C@@H](O[C@H]2[C@@H](O)C[C@H](O[C@H]3[C@@H](O)C[C@H](O[C@H]4CC[C@@]5(C)[C@H](CC[C@@H]6[C@@H]5CC[C@]5(C)[C@@H](C7=CC(=O)OC7)CC[C@]65O)C4)O[C@@H]3C)O[C@@H]2C)C[C@H](O)[C@@H]1O,-14.2%
12,C[C@]12CCC(=O)C(O)=C1CC[C@@H]1[C@@H]2CC[C@]2(C)C(=O)CC[C@@H]12,2.34%
13,OCCOc1ccccc1,0.307% and -9.57% and -3.52%
14,COc1cc2c(c(OC)c1OC)-c1ccc(OC)c(=O)cc1[C@@H](NC(C)=O)CC2,-3.94% and -2.86%
15,Clc1ccc(COC(Cn2ccnc2)c2ccc(Cl)cc2Cl)cc1 (configuration not stated),9.41%
16,CN(C)CCC=C1c2ccccc2CCc2ccccc21,-8.68%
17,CC(C)(C)CC(C)(C)c1ccc(O)cc1,4.7%

# Molecular target: Glucocorticoid receptor (Homo sapiens) (UniProt P04150)
# Experiment: qHTS assay for small molecule antagonists of glucocorticoid receptor signaling (AID 588533; active = well fitted inhibition curve with a large enough effect in the signal ratio, with a control signal flat, not every such curve was filed as active; the % refers to the signal ratio;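 note: cells stimulated with 2 nM dexamethasone as agonist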; note: potency is the fitted concentration of half-maximal effect)
# Settings: HeLa MMTV-bla, GRE beta-lactamase ratio, antagonist mode, 18 h; series mostly up to 76.8 µM
# Procedure, shortened: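 Antagonist-mode qHTS: compound titrations added to GRE-bla HeLa cells, then dexamethasone 2 nM final; 18 h, 37 C. CCF4 FRET fluorescence normalized to dexamethasone and DMSO; IC50 from Hill fit.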
row,Compound,Potency
1,CCOP(=S)(OCC)Oc1cc(C)nc(C(C)C)n1,inactive
2,N[C@@H](Cc1ccc(N(CCCl)CCCl)cc1)C(=O)O,inactive
3,O=c1[nH]c2ccccc2n1C1CCN(CCCC(c2ccc(F)cc2)c2ccc(F)cc2)CC1,inactive
4,CNCC(O)c1ccc(O)cc1 (configuration not stated),inactive
5,Oc1ccc(Cl)cc1Cc1ccccc1,inactive
6,C[C@H]1O[C@@H](O[C@H]2[C@@H](O)C[C@H](O[C@H]3[C@@H](O)C[C@H](O[C@H]4CC[C@@]5(C)[C@H](CC[C@@H]6[C@@H]5CC[C@]5(C)[C@@H](C7=CC(=O)OC7)CC[C@]65O)C4)O[C@@H]3C)O[C@@H]2C)C[C@H](O)[C@@H]1O,355 nM (active)
7,C[C@]12CCC(=O)C(O)=C1CC[C@@H]1[C@@H]2CC[C@]2(C)C(=O)CC[C@@H]12,inactive
8,OCCOc1ccccc1,inactive
9,COc1cc2c(c(OC)c1OC)-c1ccc(OC)c(=O)cc1[C@@H](NC(C)=O)CC2,inactive
